Key:
[1] = biological target: Rho-associated protein kinase 1 (Homo sapiens) (UniProt Q13464); conditions: at 1 µM;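 note: reported values are mean percent inhibition of ROCK1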
[2] = biological target: Rho-associated protein kinase 2 (Homo sapiens) (UniProt O75116); conditions: at 0.1 µM
[3] = biological target: Rho-associated protein kinase 2 (Homo sapiens) (UniProt O75116); conditions: at 1 µM
[4] = biological target: Ribosomal protein S6 kinase alpha-1 (Homo sapiens) (UniProt Q15418); conditions: at 0.1 µM
[5] = biological target: Ribosomal protein S6 kinase alpha-1 (Homo sapiens) (UniProt Q15418); conditions: at 1 µM
[6] = biological target: Ribosomal protein S6 kinase alpha-3 (Homo sapiens) (UniProt P51812); conditions: at 0.1 µM
[7] = biological target: Ribosomal protein S6 kinase alpha-3 (Homo sapiens) (UniProt P51812); conditions: at 1 µM
[8] = biological target: Ribosomal protein S6 kinase alpha-2 (Homo sapiens) (UniProt Q15349); conditions: at 0.1 µM
[9] = biological target: Ribosomal protein S6 kinase alpha-2 (Homo sapiens) (UniProt Q15349); conditions: at 1 µM
[10] = biological target: Ribosomal protein S6 kinase alpha-6 (Homo sapiens) (UniProt Q9UK32); conditions: at 0.1 µM
[11] = biological target: Ribosomal protein S6 kinase alpha-6 (Homo sapiens) (UniProt Q9UK32); conditions: at 1 µM
[12] = biological target: T1, Serine/threonine-protein kinase Sgk1 (Homo sapiens) (UniProt O00141); conditions: at 0.1 µM
T1 sequence (whole entry): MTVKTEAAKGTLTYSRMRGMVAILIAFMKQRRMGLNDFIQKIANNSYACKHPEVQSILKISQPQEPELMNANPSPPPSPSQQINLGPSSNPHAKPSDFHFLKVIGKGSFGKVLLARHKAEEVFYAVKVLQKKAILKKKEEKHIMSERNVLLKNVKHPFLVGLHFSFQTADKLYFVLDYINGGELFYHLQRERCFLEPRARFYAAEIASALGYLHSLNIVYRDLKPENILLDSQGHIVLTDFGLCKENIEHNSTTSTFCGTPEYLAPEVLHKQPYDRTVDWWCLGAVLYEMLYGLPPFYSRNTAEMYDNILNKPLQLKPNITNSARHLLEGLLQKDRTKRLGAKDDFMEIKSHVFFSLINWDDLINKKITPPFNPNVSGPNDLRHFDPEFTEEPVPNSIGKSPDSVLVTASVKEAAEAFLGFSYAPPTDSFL

[13] = biological target: T1, Serine/threonine-protein kinase Sgk1 (Homo sapiens); conditions: at 1 µM
[14] = biological target: T2, Serine/threonine-protein kinase Sgk2 (Homo sapiens) (UniProt Q9HBY8); conditions: at 0.1 µM
T2 sequence (whole entry): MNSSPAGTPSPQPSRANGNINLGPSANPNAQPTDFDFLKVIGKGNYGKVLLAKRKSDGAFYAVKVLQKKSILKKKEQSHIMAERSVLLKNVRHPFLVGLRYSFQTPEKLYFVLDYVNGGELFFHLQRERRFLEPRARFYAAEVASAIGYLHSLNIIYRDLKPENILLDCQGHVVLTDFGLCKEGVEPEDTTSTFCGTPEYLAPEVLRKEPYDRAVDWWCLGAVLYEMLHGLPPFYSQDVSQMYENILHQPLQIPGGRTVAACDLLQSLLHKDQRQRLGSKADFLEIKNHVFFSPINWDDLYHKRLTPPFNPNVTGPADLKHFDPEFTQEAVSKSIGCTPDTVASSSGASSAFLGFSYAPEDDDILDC

[15] = biological target: T2, Serine/threonine-protein kinase Sgk2 (Homo sapiens); conditions: at 1 µM
[16] = biological target: T3, Serine/threonine-protein kinase Sgk3 (Homo sapiens) (UniProt Q96BR1); conditions: at 0.1 µM
T3 sequence (whole entry): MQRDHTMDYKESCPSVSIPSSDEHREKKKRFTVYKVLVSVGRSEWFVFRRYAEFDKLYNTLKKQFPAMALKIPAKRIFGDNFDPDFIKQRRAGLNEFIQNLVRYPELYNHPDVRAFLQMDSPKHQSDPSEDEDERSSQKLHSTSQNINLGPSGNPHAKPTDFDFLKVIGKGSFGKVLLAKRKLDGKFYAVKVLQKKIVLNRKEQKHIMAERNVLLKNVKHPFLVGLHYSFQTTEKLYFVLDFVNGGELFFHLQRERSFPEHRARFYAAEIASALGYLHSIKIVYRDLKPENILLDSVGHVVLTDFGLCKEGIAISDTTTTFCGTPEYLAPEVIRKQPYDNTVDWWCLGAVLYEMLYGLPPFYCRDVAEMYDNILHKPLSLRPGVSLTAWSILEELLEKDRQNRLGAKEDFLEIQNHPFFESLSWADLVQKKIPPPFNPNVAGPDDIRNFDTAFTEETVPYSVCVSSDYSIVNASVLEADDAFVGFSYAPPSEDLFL

[17] = biological target: T3, Serine/threonine-protein kinase Sgk3 (Homo sapiens); conditions: at 1 µM
[18] = biological target: 5'-AMP-activated protein kinase catalytic subunit alpha-1 (Homo sapiens) (UniProt Q13131); conditions: at 0.1 µM
[19] = biological target: 5'-AMP-activated protein kinase catalytic subunit alpha-1 (Homo sapiens) (UniProt Q13131); conditions: at 1 µM
[20] = biological target: 5'-AMP-activated protein kinase catalytic subunit alpha-2 (Homo sapiens) (UniProt P54646); conditions: at 0.1 µM;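 note: mean inhibition measured on the AMPK complex of alpha2, beta1 and gamma1 subunits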
Chain of 5'-AMP-activated protein kinase catalytic subunit alpha-2 (Homo sapiens) (P54646 whole entry, looked up): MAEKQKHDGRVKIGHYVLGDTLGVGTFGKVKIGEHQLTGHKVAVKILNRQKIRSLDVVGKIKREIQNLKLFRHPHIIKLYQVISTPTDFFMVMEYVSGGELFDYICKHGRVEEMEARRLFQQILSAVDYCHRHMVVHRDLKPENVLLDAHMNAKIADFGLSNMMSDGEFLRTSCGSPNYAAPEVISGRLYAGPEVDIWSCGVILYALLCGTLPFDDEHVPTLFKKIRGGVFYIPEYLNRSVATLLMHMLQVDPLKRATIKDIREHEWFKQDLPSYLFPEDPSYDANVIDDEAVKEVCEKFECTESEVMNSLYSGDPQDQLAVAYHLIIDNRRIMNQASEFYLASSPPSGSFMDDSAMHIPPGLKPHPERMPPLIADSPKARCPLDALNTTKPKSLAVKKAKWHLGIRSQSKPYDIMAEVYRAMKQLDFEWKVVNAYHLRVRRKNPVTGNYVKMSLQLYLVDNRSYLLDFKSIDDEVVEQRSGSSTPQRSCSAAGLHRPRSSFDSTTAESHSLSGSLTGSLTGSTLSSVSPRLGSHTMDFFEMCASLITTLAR

Chain of Ribosomal protein S6 kinase alpha-6 (Homo sapiens) (Q9UK32 whole entry): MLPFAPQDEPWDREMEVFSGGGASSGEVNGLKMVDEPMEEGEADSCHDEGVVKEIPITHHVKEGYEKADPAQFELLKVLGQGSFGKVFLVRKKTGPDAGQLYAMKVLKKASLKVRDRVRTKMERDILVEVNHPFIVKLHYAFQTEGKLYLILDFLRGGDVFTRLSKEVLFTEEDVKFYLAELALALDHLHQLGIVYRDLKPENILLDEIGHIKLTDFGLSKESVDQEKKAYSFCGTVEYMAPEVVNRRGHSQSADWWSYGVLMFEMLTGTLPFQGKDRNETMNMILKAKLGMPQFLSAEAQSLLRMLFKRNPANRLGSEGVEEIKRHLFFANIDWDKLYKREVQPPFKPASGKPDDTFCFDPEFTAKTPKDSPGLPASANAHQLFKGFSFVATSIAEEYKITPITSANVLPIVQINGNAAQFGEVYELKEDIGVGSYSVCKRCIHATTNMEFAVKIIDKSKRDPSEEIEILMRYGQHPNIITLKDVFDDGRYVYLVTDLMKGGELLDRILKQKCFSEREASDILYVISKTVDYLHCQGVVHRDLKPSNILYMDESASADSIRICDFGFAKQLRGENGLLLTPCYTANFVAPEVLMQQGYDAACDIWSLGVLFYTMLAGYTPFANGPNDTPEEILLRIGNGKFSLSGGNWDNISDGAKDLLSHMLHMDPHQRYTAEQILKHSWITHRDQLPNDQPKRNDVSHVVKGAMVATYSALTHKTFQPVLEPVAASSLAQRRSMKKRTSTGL
Chain of 5'-AMP-activated protein kinase catalytic subunit alpha-1 (Homo sapiens) (Q13131 whole entry, looked up): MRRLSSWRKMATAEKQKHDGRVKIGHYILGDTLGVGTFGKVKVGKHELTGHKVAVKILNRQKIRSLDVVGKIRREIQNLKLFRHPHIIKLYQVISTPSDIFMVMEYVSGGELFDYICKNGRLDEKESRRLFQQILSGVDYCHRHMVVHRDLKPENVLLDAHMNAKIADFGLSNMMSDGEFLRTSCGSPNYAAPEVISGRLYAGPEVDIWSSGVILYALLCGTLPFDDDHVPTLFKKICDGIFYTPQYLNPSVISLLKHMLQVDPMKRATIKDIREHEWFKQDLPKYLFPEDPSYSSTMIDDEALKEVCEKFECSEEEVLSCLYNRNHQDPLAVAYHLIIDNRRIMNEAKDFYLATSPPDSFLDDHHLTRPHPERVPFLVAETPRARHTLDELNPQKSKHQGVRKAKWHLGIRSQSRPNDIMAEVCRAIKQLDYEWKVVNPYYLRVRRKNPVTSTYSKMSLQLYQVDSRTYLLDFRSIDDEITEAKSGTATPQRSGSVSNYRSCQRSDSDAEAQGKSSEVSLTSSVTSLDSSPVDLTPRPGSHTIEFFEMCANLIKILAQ
Chain of Ribosomal protein S6 kinase alpha-3 (Homo sapiens) (P51812 whole entry): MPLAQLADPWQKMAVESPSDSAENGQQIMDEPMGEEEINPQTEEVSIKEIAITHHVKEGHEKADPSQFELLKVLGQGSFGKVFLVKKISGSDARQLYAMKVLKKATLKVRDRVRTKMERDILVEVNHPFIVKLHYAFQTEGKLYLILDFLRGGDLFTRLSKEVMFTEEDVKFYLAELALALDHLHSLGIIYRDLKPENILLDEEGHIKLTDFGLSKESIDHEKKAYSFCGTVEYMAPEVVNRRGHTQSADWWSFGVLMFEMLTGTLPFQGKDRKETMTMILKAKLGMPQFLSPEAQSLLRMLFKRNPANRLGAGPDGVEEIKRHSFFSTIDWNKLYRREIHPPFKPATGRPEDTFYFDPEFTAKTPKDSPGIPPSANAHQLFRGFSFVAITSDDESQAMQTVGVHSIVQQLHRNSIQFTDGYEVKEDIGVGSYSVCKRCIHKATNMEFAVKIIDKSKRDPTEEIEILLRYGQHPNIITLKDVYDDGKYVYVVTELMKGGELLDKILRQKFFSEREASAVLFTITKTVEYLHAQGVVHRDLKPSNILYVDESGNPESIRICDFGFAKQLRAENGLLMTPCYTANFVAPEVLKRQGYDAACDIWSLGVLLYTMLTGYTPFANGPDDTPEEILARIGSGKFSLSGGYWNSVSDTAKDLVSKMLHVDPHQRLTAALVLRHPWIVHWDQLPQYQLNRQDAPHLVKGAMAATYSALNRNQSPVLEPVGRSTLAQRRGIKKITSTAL
Chain of Ribosomal protein S6 kinase alpha-2 (Homo sapiens) (Q15349 whole entry): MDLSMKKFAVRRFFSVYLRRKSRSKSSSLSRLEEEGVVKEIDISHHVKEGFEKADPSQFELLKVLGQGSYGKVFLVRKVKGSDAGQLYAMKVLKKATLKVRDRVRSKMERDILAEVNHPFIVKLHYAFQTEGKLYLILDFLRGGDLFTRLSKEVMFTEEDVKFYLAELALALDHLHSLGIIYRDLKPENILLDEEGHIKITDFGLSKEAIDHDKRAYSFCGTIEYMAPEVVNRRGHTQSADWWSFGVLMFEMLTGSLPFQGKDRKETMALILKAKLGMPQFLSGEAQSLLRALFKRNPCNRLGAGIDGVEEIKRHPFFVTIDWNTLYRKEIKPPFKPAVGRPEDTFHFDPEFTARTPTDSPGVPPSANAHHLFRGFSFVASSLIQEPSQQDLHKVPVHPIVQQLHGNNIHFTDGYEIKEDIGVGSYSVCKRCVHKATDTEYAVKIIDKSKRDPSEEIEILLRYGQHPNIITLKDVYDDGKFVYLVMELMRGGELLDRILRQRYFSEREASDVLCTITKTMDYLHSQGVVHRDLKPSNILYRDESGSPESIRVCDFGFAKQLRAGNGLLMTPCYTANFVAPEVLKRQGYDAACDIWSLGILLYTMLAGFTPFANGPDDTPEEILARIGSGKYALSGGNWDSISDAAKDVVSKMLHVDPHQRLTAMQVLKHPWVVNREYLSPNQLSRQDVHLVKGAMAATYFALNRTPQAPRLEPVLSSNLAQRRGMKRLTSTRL
Chain of Ribosomal protein S6 kinase alpha-1 (Homo sapiens) (Q15418 whole entry): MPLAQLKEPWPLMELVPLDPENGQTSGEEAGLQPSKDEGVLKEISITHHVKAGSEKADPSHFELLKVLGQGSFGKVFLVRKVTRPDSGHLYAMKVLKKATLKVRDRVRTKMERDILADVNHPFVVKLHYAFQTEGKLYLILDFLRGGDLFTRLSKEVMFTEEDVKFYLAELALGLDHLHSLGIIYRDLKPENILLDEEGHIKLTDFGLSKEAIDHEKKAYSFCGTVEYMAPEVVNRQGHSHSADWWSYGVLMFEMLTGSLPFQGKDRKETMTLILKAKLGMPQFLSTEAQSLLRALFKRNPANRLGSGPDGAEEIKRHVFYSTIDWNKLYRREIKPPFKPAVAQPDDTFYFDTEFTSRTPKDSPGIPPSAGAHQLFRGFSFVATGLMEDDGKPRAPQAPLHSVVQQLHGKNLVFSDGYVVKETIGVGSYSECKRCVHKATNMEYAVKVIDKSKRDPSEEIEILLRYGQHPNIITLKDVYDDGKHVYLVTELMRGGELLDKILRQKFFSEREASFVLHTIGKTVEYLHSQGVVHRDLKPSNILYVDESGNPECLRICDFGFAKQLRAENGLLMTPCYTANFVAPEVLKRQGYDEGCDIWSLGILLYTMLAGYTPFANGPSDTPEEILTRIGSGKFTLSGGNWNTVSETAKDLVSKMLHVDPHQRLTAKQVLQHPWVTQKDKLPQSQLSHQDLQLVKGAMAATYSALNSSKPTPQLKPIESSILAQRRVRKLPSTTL

| SMILES | inhibition [1] | inhibition [2] | inhibition [3] | inhibition [4] | inhibition [5] | inhibition [6] | inhibition [7] | inhibition [8] | inhibition [9] | inhibition [10] | inhibition [11] | inhibition [12] | inhibition [13] | inhibition [14] | inhibition [15] | inhibition [16] | inhibition [17] | inhibition [18] | inhibition [19] | inhibition [20] |
| --- | --- | --- | --- | --- | --- | --- | --- | --- | --- | --- | --- | --- | --- | --- | --- | --- | --- | --- | --- | --- |
| COc1ccc(-c2cc(-c3c[nH]nc3-c3ccccn3)ccn2)cc1 | 4.3% | 4.88% | 7.92% | 2.73% | 6.34% | 1.84% | 4.06% | 2.82% | 4.07% | 1.53% | 1.8% | 2.87% | 7.39% | 5.02% | 5.93% | 4.82% | 6.74% | 4.71% | 6.63% | 0.83% |
| CS(=O)(=O)CCNCc1coc(-c2ccc3ncnc(Nc4ccc(OCc5ccccc5)cc4)c3c2)c1 | 1.33% | 1.66% | 1.35% | 2.08% | 2.82% | 2.71% | 3.03% | 3.38% | 3.14% | 2.43% | 2.32% | 2.57% | 2.35% | -0.69% | 1.93% | -0.71% | 1.87% | 2.75% | 2.96% | 3.81% |
| Fc1ccc(-c2nn3ncccc3c2-c2ccnc(Nc3ccc4c(c3)OCCO4)n2)cc1 | 1.7% | 1.49% | 2.36% | 1.15% | 4.94% | 0.37% | 1.36% | 2.3% | 4.22% | 2.06% | 5.49% | 3.85% | 3.42% | 0.17% | 0.65% | 4.45% | 0.8% | 3% | 1.48% | 3.53% |
| NC(=O)c1sc(-n2cnc3ccc(C(F)(F)F)cc32)cc1OCc1ccccc1Br | 3.95% | 2.8% | 4.98% | 2.63% | 4.25% | 0.56% | 2.48% | 0.97% | 3.47% | 0.36% | 2.19% | 3.07% | 4.04% | -0.91% | 3.21% | 3.83% | 4.65% | 2.58% | 4.41% | 3.14% |
| Cc1ccc2c(-c3ccnc(Nc4ccccc4)n3)c(-c3ccc(F)cc3)nn2n1 | 1.37% | 2.77% | 2.45% | 1.84% | 4.63% | 0.24% | 0.63% | 2.02% | 2.16% | 0.84% | 4.74% | 2.01% | 1.69% | 2.15% | 3.69% | 2.63% | 2.1% | 2.48% | 2.15% | 0.59% |
| CCCN(CCS(C)(=O)=O)Cc1ccc(-c2ccc3ncnc(Nc4ccc(OCc5cccc(F)c5)c(Cl)c4)c3c2)o1 | 0.05% | 1.92% | 2.01% | 1.36% | 0.68% | 0.4% | 0.24% | 1.59% | 1.46% | 1.43% | 0.41% | 0.88% | 2.15% | 0.16% | -0.86% | 2.21% | 1.28% | 0.05% | 1.68% | 2.47% |
| COc1ccc2[nH]c3c4[nH]c5ccc(OC)cc5c4c4c(c3c2c1)C(=O)NC4=O | 7.02% | 6.62% | 16.6% | 53.9% | 82% | 44.9% | 80.1% | 73.5% | 92.4% | 58.2% | 88% | 21.8% | 63.8% | 16.6% | 59.4% | 9.76% | 40.2% | 37% | 78% | 17.9% |
| COc1cc(Nc2nccc(Nc3ccc4c(C)n[nH]c4c3)n2)cc(OC)c1OC | 7.47% | 1.83% | 12.1% | -0.21% | -0.01% | 1.04% | 0.03% | 0.87% | 0.74% | 1.26% | 2.74% | 3.49% | 5.3% | -0.28% | -0.14% | 2.13% | 1.07% | 1.6% | 1.71% | 2.15% |
| CC(C)(CO)CNC(=O)c1ccc2c(c1)/C(=N/Nc1ccc(S(N)(=O)=O)cc1)C(=O)N2 | 5.01% | 0.95% | 10.3% | 0.63% | 3.49% | 0.73% | 4.41% | 0.48% | 6.29% | 1.62% | 9.45% | 0.94% | 8.72% | 0.65% | 3.3% | -2.66% | 3.04% | 26% | 72.3% | 6.91% |
| CN1CCC(n2cnc(-c3ccc(F)cc3)c2-c2ccnc(Nc3ccccc3)n2)CC1 | 0.32% | 0.82% | 3.27% | 1.76% | 4.83% | 1.15% | 3.9% | 2.93% | 2.91% | 3.17% | 2.69% | 2.19% | 5.36% | 3.28% | 5.4% | 2.89% | 3.19% | 2.05% | 3.64% | -0.33% |
| Cc1cccc2c1NC(=O)/C2=N\Nc1ccc(S(N)(=O)=O)cc1 | 2.1% | 3.93% | 1.59% | 1.09% | 1.6% | 0.33% | 1.26% | 1.69% | 2.49% | 1.43% | 2.27% | 0.42% | 3.23% | 2.93% | 3.69% | 0.3% | -0.24% | 2.8% | 4.3% | 0.95% |
| Nc1nc(-c2cccc(Cl)c2)c(-c2ccc3ncccc3n2)s1 | 1.91% | 4.39% | 7.84% | 3.03% | 9.16% | 1.82% | 4.8% | 3.04% | 2.74% | 1.97% | 2.73% | 4.41% | 5.86% | 2.07% | 3.59% | 4.35% | 6.98% | 3.09% | 5.53% | 3.05% |

Source: ChEMBL document CHEMBL1961873, “Compounds: GSK PKIS; Assays: Nanosyn kinase panel” (2012)
